In PubChem BioAssay (EPA / NIEHS) one finds outcome and AC50 data, which are given here for seven compounds.

By AC50 is commonly meant the concentration giving half of the maximal activity seen.

Active and inactive are the calls of the source. The calls were made as follows: active = hit-call score of the fitted dose curve at least 0.9, where 1 is the maximum; inactive = score below 0.9.

A short description of experiment [1]: ATG_E_Box_CIS: Attagene CIS-FACTORIAL HepG2 Assay for human Enhancer Box (E-box) (AID 2282936). The following applies: HepG2 E-box cis-reporter transcription, actives raise or lower the signal. The method, boiled down: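 DMSO served as negative control and baseline for bidirectional fitting. Human hepatoma HepG2 cells, transiently transfected with cis-reporter constructs, were dosed 24 h; reporter mRNA read by RT-PCR and capillary electrophoresis.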

Experiment [2] is described as follows: ATG_M_61_CIS: Attagene CIS-FACTORIAL HepG2 Assay for M61 Transcription Factor (Internal Marker) (AID 2282937). The following applies: HepG2 Attagene CIS-FACTORIAL M61 internal marker reporter; actives raise or lower the signal. In short, it runs like this:
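HepG2 cells transiently transfected with multiplexed cis-promoter reporter units reporting endogenous transcription factor activity, measured 24 h after dosing. Reporter mRNA quantified by RT-PCR and capillary electrophoresis; bidirectional fit against DMSO baseline.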

Experiment [3] in a line: ATG_EGR_CIS: Attagene CIS-FACTORIAL HepG2 Assay for human Early Growth Response 1 (EGR1) (AID 2282938). The following applies: HepG2 Attagene CIS-FACTORIAL EGR reporter mRNA; actives raise or lower the signal. In short, it runs like this:
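HepG2 cells transiently transfected with cis-element-driven multiplexed reporter units, dosed for 24 h. EGR1-element reporter mRNA quantified by RT-PCR, 6-FAM labelling, HpaI digestion and capillary electrophoresis; bidirectional fit versus DMSO.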

Experiment [4] in a line: ATG_M_19_CIS: Attagene CIS-FACTORIAL HepG2 Assay for M19 Transcription Factor (Internal Marker) (AID 2282939). The following applies: HepG2 Attagene CIS-FACTORIAL M19 internal marker reporter; actives raise or lower the signal. The method, boiled down: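 Chemical-treated HepG2 (24 h) with MRTU constructs; reporter transcripts detected by fluorescent RT-PCR fragment analysis on capillary electrophoresis. Internal background marker, DMSO as baseline.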

Experiment [5] is described as follows: ATG_ERE_CIS: Attagene CIS-FACTORIAL HepG2 Assay for Estrogen Response Element (ERE) (AID 2282940). The following applies: HepG2 ERE cis-reporter, Attagene RNA transcript; actives raise or lower the signal. The method, boiled down: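 Human liver cells (HepG2) bearing transiently transfected, promoter-regulated reporter units were exposed 24 h. Reporter mRNA induction was detected by capillary electrophoresis of labelled RT-PCR products and fitted bidirectionally to DMSO.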

The nature of experiment [6]: ATG_Ets_CIS: Attagene CIS-FACTORIAL HepG2 Assay for human Erythroblast Transformation Specific (ETS) (AID 2282941). The following applies: HepG2 ETS cis-reporter transcription, actives raise or lower the signal. In short, it runs like this: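 Human HepG2 hepatoma cells were transiently transfected with promoter-driven reporter constructs and treated for 24 hours. Reporter transcripts were quantified by RT-PCR with fluorescent primer extension; bidirectional curve fitting used DMSO as reference.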

Experiment [7] has as its target Hepatocyte nuclear factor 3-beta (Homo sapiens) (UniProt Q9Y261). Kind of experiment: ATG_FoxA2_CIS: Attagene CIS-FACTORIAL HepG2 Assay for human Forkhead box A2 (FOXA2) (AID 2282942). The following applies: HepG2 cis-reporter transcription factor activity, 24 h; actives raise or lower the signal. The method, boiled down:
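HepG2 transiently transfected with a multiplexed cis-promoter reporter library read endogenous FOXA2 activity. After 24 h compound exposure, reporter mRNA was quantified by RT-PCR, HpaI digestion and capillary electrophoresis. Bidirectional fit against DMSO.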

Experiment [8] is described as follows: ATG_FoxO_CIS: Attagene CIS-FACTORIAL HepG2 Assay for human Forkhead box O (FoxO) (AID 2282943). The following applies: HepG2 Attagene cis-reporter, FoxO element, mRNA; actives raise or lower the signal. The method, boiled down:
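Endogenous transcription factor activity read from multiplexed cis-promoter reporter transcripts in transiently transfected HepG2, 24 h after dosing. Reporter RNA measured via RT-PCR plus capillary electrophoresis of FAM-labeled products; gain or loss relative to DMSO.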

Experiment [9] in a line: ATG_GLI_CIS: Attagene CIS-FACTORIAL HepG2 Assay for human Zinc Finger Protein GLI1 (AID 2282945). The following applies: HepG2, Attagene cis-factorial reporter mRNA, GLI element; actives raise or lower the signal. The method, boiled down:
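Bidirectional curve fits relative to DMSO, using reporter mRNA levels from RT-PCR plus capillary electrophoresis. Cells were HepG2 transiently carrying cis-regulated reporter constructs, harvested 24 h after dosing.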

Experiment [10] is described as follows: ATG_GRE_CIS: Attagene CIS-FACTORIAL HepG2 Assay for human Glucocorticoid Response Elements (GRE) (AID 2282947). The following applies: HepG2 GRE cis-reporter, Attagene multiplex mRNA; actives raise or lower the signal. In short, it runs like this: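 Assay uses human hepatoma HepG2 cells transfected with cis-promoter reporter units, exposed 24 h. mRNA from reporters detected by RT-PCR plus capillary electrophoresis; DMSO serves as negative control and baseline.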

Experiment [11] in a line: ATG_ISRE_CIS: Attagene CIS-FACTORIAL HepG2 Assay for human Interferon Regulatory Factor 1 (IRF1) binding to an Interferon-Stimulated Response Element (ISRE) (AID 2282948). The following applies: HepG2 ISRE cis-reporter (Attagene), mRNA transcription readout; actives raise or lower the signal. In short, it runs like this: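 Cell-based cis-reporter assay; HepG2; 24 h exposure; reporter mRNA by RT-PCR plus capillary electrophoresis fluorescence; activity in either direction scored relative to DMSO.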

Experiment [12] is described as follows: ATG_M_32_CIS: Attagene CIS-FACTORIAL HepG2 Assay for M32 Transcription Factor (Internal Marker) (AID 2282949).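 Also: background control marker of the multiplexed CIS panel rather than a real target.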 The following applies: HepG2 Attagene cis-factorial M32 reporter, mRNA; actives raise or lower the signal. In short, it runs like this: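 Following 24 h chemical exposure of HepG2 cells transiently expressing cis-promoter reporter constructs, reporter transcript levels were determined by RT-PCR with fluorescent labelling and capillary electrophoresis, then fitted bidirectionally against DMSO.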

A short description of experiment [13]: ATG_M_06_CIS: Attagene CIS-FACTORIAL HepG2 Assay for M06 Transcription Factor (Internal Marker) (AID 2282950). The following applies: HepG2 Attagene CIS-FACTORIAL M06 internal marker reporter; actives raise or lower the signal. In short, it runs like this: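 Cells (HepG2, transiently carrying cis-driven reporter units) receive chemical for 24 h before RNA isolation. Reporter cDNA is PCR-amplified, FAM-labelled by primer extension, HpaI-digested and sized on a capillary analyser.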

Experiment [14] concerns the target Hypoxia-inducible factor 1-alpha (Homo sapiens) (UniProt Q16665). The experiment in a line: ATG_HIF1a_CIS: Attagene CIS-FACTORIAL HepG2 Assay for human Hypoxia Inducible Factor 1 (HIF1A) (AID 2282951). The following applies: HepG2 Attagene cis-factorial HIF1a reporter transcription; actives raise or lower the signal. The method, boiled down:
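HepG2 cells transiently transfected with multiple cis-regulated reporter transcription units measure endogenous transcription factor activity. After 24 h exposure, reporter mRNA is quantified by RT-PCR with 6-FAM labelling, HpaI digestion and capillary electrophoresis. Bidirectional fitting against DMSO.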

Experiment [15] has as its target Hepatocyte nuclear factor 6 (Homo sapiens) (UniProt Q9UBC0). The experiment in a line: ATG_HNF6_CIS: Attagene CIS-FACTORIAL HepG2 Assay for human Hepatocyte Nuclear Factor 6 (HNF6) (AID 2282952). The following applies: HepG2 Attagene cis-factorial HNF6 reporter transcription; actives raise or lower the signal. In short, it runs like this: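 HepG2 cells transiently transfected with cis-element-driven multiplexed reporter units measuring endogenous transcription factor activity. After 24 h exposure, reporter mRNA quantified by RT-PCR, FAM-labelled fragments and capillary electrophoresis; bidirectional fitting versus DMSO.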

The target of experiment [16] is Heat shock factor protein 1 (Homo sapiens) (UniProt Q00613). Kind of experiment: ATG_HSE_CIS: Attagene CIS-FACTORIAL HepG2 Assay for human Heat Shock Transcription Factor 1 (HSE) (AID 2282953). The following applies: HepG2 HSE cis-reporter, Attagene RNA transcription; actives raise or lower the signal. The method, boiled down: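 Liver-derived HepG2 cells carry transiently introduced multiple reporter units governed by cis promoters. Reporter RNA measured 24 h post-dose through reverse transcription, PCR amplification, fluorescent labelling and capillary electrophoresis, normalised to DMSO.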
Heat shock factor protein 1 (Homo sapiens), sequence (Q00613 whole entry, looked up): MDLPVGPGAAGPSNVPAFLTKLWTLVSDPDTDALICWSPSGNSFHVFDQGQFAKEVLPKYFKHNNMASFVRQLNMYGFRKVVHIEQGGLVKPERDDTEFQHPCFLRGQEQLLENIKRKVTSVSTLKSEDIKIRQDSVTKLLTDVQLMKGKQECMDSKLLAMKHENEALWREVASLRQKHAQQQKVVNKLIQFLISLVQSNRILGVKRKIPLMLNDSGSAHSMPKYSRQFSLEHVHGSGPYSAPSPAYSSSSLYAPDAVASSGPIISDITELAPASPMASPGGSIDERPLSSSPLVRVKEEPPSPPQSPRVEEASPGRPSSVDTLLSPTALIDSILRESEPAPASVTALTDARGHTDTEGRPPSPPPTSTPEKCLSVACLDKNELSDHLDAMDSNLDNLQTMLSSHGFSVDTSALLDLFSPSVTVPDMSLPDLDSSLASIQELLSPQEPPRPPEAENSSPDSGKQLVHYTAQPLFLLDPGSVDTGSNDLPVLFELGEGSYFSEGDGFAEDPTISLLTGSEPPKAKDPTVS

Experiment [17] is described as follows: ATG_MRE_CIS: Attagene CIS-FACTORIAL HepG2 Assay for human Metal Responsive Element (MRE) (AID 2282954). The following applies: HepG2 MRE cis-reporter transcription, Attagene multiplex; actives raise or lower the signal. In short, it runs like this:
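After a 24 h chemical exposure, transiently transfected HepG2 cells yield RNA whose reporter sequences are amplified, FAM-labelled and sized by capillary electrophoresis. Curves are fitted bidirectionally relative to DMSO.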

Experiment [18] is described as follows: ATG_PBREM_CIS: Attagene CIS-FACTORIAL HepG2 Assay for human Phenobarbital-responsive Enhancer Module (PBREM) (AID 2282955). The following applies: HepG2 PBREM cis-reporter, Attagene multiplexed transcription; actives raise or lower the signal. The method, boiled down: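 HepG2 cells transiently transfected with multiple cis-regulated reporter units measure endogenous transcription factor activity; 24 h compound exposure. Reporter mRNA quantified by RT-PCR, fluorescent labelling, HpaI digestion and capillary electrophoresis; bidirectional fit versus DMSO.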

Experiment [19] can be described thus: ATG_GATA_CIS: Attagene CIS-FACTORIAL HepG2 Assay for human GATA Binding Protein (AID 2282944). The following applies: HepG2 GATA cis-element reporter, Attagene multiplex mRNA; actives raise or lower the signal. In short, it runs like this: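 Transfected cis-reporter HepG2 cells were treated with chemicals for 24 hours. Total RNA was then converted to cDNA, amplified with reporter-specific primers and analysed by fluorescent capillary electrophoresis, using DMSO-treated wells as baseline.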

Experiment [20] concerns the target Bile acid receptor (Homo sapiens) (UniProt Q96RI1). The experiment in a line: ATG_IR1_CIS: Attagene CIS-FACTORIAL HepG2 Assay for human Nuclear Receptor Subfamily 1 Group H Member 4 (NR1H4), IR1 submotif (AID 2282946). The following applies: IR1 reporter transcription, actives raise or lower the signal. In short, it runs like this: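 Cells (human HepG2) carry transiently transfected cis-promoter reporter transcription units. Compounds are incubated 24 h, total RNA is reverse-transcribed and amplified, and labelled fragments are resolved by capillary electrophoresis. Curves use DMSO as baseline.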

Hepatocyte nuclear factor 3-beta (Homo sapiens), sequence (Q9Y261 whole entry, looked up): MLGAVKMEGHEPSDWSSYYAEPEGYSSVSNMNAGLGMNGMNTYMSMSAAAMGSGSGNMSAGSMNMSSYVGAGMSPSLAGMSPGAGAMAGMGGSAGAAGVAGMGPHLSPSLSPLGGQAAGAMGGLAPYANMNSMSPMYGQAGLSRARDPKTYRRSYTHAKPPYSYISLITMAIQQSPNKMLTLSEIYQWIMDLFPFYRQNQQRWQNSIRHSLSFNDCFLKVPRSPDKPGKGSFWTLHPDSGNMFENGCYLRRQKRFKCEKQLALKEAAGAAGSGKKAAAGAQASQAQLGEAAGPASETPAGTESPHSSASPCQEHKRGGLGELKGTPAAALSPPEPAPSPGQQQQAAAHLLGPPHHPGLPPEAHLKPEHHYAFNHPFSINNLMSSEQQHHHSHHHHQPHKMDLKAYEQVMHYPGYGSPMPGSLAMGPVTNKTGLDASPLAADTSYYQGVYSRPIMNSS
Hepatocyte nuclear factor 6 (Homo sapiens), sequence (Q9UBC0 whole entry, looked up, the tested form may be a part): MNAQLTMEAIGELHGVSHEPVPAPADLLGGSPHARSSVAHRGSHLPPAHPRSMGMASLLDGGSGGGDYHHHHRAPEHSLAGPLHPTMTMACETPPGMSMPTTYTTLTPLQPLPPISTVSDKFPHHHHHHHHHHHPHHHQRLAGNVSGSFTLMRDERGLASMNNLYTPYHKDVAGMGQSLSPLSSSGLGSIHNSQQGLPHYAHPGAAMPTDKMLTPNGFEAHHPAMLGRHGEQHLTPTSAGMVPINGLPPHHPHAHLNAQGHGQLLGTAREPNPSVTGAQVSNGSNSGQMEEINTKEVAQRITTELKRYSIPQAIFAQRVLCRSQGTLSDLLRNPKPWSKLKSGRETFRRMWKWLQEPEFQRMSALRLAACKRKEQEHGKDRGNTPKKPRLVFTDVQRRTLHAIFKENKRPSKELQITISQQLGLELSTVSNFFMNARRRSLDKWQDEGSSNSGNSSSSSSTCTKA
Hypoxia-inducible factor 1-alpha (Homo sapiens), sequence (Q16665 whole entry, looked up): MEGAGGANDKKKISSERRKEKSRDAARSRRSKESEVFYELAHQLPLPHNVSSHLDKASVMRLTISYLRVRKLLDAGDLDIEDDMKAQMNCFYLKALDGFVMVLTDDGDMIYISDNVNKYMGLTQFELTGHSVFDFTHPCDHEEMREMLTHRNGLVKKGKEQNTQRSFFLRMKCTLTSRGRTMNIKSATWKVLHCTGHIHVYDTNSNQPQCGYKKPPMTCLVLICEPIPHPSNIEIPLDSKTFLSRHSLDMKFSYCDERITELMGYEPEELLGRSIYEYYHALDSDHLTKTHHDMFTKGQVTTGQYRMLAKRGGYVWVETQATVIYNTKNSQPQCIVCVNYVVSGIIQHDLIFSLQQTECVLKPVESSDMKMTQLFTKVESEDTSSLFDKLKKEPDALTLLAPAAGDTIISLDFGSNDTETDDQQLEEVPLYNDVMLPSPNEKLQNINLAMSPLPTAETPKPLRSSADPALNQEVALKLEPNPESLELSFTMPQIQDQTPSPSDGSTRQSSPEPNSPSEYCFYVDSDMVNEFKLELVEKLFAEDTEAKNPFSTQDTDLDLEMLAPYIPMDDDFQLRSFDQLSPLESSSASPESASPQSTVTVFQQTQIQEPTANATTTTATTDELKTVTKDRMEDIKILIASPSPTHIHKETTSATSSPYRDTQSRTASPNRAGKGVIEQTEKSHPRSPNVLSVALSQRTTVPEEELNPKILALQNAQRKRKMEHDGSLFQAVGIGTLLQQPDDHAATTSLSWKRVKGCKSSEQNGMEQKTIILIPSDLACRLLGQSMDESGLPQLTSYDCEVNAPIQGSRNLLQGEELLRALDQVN
Bile acid receptor (Homo sapiens), sequence (Q96RI1 whole entry, looked up, the tested form may be a part): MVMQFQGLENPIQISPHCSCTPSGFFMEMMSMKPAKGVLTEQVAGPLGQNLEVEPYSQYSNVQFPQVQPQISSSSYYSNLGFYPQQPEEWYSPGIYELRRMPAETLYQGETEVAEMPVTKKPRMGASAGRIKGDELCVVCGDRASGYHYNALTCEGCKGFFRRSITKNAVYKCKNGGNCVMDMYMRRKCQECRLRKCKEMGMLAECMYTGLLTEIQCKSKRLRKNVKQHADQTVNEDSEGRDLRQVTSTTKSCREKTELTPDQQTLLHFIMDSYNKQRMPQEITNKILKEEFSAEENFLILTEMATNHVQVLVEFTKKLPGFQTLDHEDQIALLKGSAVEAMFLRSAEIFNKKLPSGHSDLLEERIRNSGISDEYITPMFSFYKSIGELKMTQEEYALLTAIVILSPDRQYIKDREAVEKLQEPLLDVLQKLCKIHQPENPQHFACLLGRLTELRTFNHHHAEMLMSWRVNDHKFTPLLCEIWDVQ

Take `C[Si](C)O[Si](C)(C)O[Si](C)(C)O[Si](C)C`: the result in experiment [1], in [2], in [3], in experiment [4], in experiment [6] and in experiment [7] was inactive. Besides, the result in experiment [8], in [9], in experiment [10], in experiment [11], in experiment [12] and in experiment [13] was inactive. In addition, the call in experiment [14], in experiment [15], in experiment [16] and in [17] was inactive. The AC50 in experiment [5] was 46.2 µM (active).

As to `CCOC(=O)c1ccc(N(C)C)cc1`, the result in experiment [1], in experiment [2], in [3], in experiment [4], in [5] and in [6] was inactive. The result in experiment [7], in experiment [8], in [10], in experiment [11], in experiment [12] and in [13] was inactive. Also, the call in experiment [14], in experiment [15], in [17] and in [18] was inactive.

As to `C=CCOc1c(Br)cc(Br)cc1Br`, the outcome in experiment [1], in experiment [2], in experiment [3], in experiment [4], in experiment [6] and in [7] was inactive. Besides, the call in experiment [19], in experiment [9], in experiment [20], in experiment [10], in experiment [11] and in experiment [12] was inactive. In addition, the compound was classed as inactive in experiment [13], in experiment [14], in experiment [15], in experiment [16], in experiment [17] and in experiment [18]. In experiment [5], the AC50 was 27.7 µM (active).

Turning to `CCCCCCOC(=O)C(C)CC` (stereo unspecified), the outcome in experiment [1], in [2], in experiment [3], in experiment [4], in experiment [5] and in experiment [6] was inactive. Moreover, the compound was classed as inactive in experiment [8], in experiment [19], in [9], in experiment [20], in [10] and in experiment [11]. Further, the compound was classed as inactive in [13], in experiment [14], in experiment [15], in [16], in [17] and in experiment [18].

With `[Cl][Bi]([Cl])([c]1ccccc1)([c]1ccccc1)[c]1ccccc1`, the AC50 in [1] is 3.68 µM (active); in [3], 6.3 µM (active); in [8], 4.47 µM (active); in experiment [11], 2.74 µM (active); in experiment [16], 5.52 µM (active); in experiment [17], 6.46 µM (active). The outcome in experiment [2], in experiment [4], in experiment [5], in [6], in experiment [19] and in experiment [10] was inactive. In addition, the result in experiment [12], in experiment [13], in experiment [14], in experiment [15] and in experiment [18] was inactive.

As for `CC(=O)Nc1nnc(S(N)(=O)=O)s1`, the outcome in [1], in experiment [2], in [3], in experiment [4], in experiment [5] and in [6] was inactive. Further, the result in [7], in experiment [9], in experiment [10], in [11], in [12] and in [13] was inactive. Moreover, the call in experiment [14], in experiment [15], in experiment [16], in experiment [17] and in experiment [18] was inactive.

Regarding `O=C1CCCC(=O)O1`, the result in experiment [1], in [2], in experiment [3], in experiment [4], in experiment [5] and in experiment [6] was inactive. The result in experiment [8], in experiment [19], in experiment [9], in [11], in experiment [12] and in experiment [13] was inactive. The compound was classed as inactive in [14], in experiment [15], in [16], in experiment [17] and in experiment [18].
